Inconclusive results are not listed. A call without a number means that no potency is given here. Unmarked numbers belong to inactive results. The source made the active and inactive calls. The call rests on the fitted dose curve; in most records, active means well fitted cell-killing curve with a large enough effect; inconclusive means small, poorly fitted or top-dose-only effect; inactive means no such curve, though single readings can be large or run the other way.
Potency means the concentration at half of the fitted maximal effect.

The test in a line: qHTS of pediatric cancer cell lines to identify multiple opportunities for drug repurposing: Primary screen for Rh41 cells (AID 1347108). Further: nearly all actives have a fitted effect of over 70% in size.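 On activity change, negative = cytotoxic: luminescence drop marks cytotoxic hits.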 The note with it: Rh41 rhabdomyosarcoma viability, CellTiter-Glo luminescence, 48 h; series mostly up to 46 µM. The source says: Drug repurposing or repositioning has been offered as a strategy for drug development in oncology programs. This approach has special potential for childhood cancers and other rare or orphan diseases, where the expected return on new drug development has been a disincentive to pharmaceuticals. […] In this project we exploit the poly-pharmacology of drugs to discover new indications via phenotypic screening of a panel of 19 well-characterized cell lines derived from solid tumors seen in children and adolescents. The goal is to identify approved drugs with previously unrecognized anticancer properties that has the potential to reveal new mechanisms and biological processes involved in carcinogenesis or drug resistance. We employed a titration-based paradigm (quantitative high-throughput screening or qHTS), where all compounds were tested at multiple concentrations for their effect on cell viability. Concentration-response curves (CRCs) were derived directly from the primary screen, and both potency and efficacy values were used to identify compounds with robust bioactivity profiles. We screened the NIH Chemical Genomics Center (NCGC) Pharmaceutical Collection (NPC) and Mechanism Interrogation Plate (MIPE) small molecule collections of approved and investigational compounds against these cell lines; and measured metabolically active cells after 48 hours of compound treatment as a proxy for cell viability. […] Assay Submitter: Nathalia J. Martinez, National Center for Advancing Translational Sciences, National Institutes of Health, Rockville, MD, USA; email: natalia.martinez@nih.gov Shen, M et al. Quantitative high-throughput phenotypic screening of pediatric cancer cell lines identifies multiple opportunities for drug repurposing. Oncotarget 2017 Dec 19;9(4):4758-4772. PMID 29435139.
The cells were obtained from University of North Carolina (UNC), Pediatric Preclinical Testing Program (PPT), and Coriell Institute (CI). qHTS cell viability assay: Cells were assayed in growth media at a density of 500-1,000 cells/well. Five microliters of cells were dispensed into 1,536-well, white, solid-bottom, TC-treated plates (Greiner Bio One) using a multidrop dispenser and incubated at 37 degrees C, 5% CO2, under a humidified atmosphere for 5 hours. Twenty-three nanoliters of compounds and controls (neutral control DMSO or positive control bortezomib at final concentration of 2.3 µM) were subsequently transferred by Kalypsys pintool. For primary screens, the MIPE collection was tested at 11-point dilutions (final concentrations range from 0.78 nM to 46 µM) and the NPC collection at 8-point dilutions (final concentrations range from 0.59 nM to 46 µM). Compounds tested in follow-up screens were assayed at 11-point dilutions. Cells were incubated for 48 hours, followed by addition of 3 µL of CellTiter-Glo (Promega). After a 15 min incubation at room temperature, samples were analyzed for luminescence intensity using a ViewLux High-throughput CCD imager equipped with clear filters.
In general terms: In qHTS, concentration-response curves come from the screen itself.
On to `CNCCCC1c2ccccc2C=Cc2ccccc21`, for which the Potency entry is “inactive”. Same read-out and setting: next, `CN(C)CCCN1c2ccccc2CCc2ccccc21`: “inactive”. As to `CCCCOC(=O)c1ccc(O)cc1`, the Potency entry was “inactive”. For the compound `CN1[C@@H]2CC[C@H]1CC(OC(=O)C(O)c1ccccc1)C2` (stereo not given in full), the Potency result was “inactive”.

With `CC1CC(OC(=O)C(O)c2ccccc2)CC(C)(C)N1C` (stereo not given), the Potency result was “inactive”. For `COC(=O)[C@H]1[C@H]2C[C@@H]3c4[nH]c5cc(OC)ccc5c4CCN3C[C@H]2C[C@@H](OC(=O)COc2ccc(OC)cc2)[C@@H]1OC`, the Potency entry is “inactive”.

As to `OCc1cc(C(O)CNCCCCCCOCCCCc2ccccc2)ccc1O` (stereo not given), the Potency entry is “inactive”. Same read-out and setting: the value for `CCCCCCCCCCCCCCCC(=O)NCCO` was “inactive”; that for `O=Cc1ccccc1C=O` was “inactive”.

Consider `CCOC(=O)c1ccc(O)cc1`, for which the Potency result is “inactive”. With `COc1ccc(S(=O)(=O)Nc2nnc(CC(C)C)s2)cc1`, the Potency entry is “inactive”. As to `CCN(CC)C(C)CN1c2ccccc2Sc2ccccc21` (stereo not given), the Potency result is “inactive”. Still for that read-out and setting: the value for `CC[C@H]1CN2CCc3cc(OC)c(OC)cc3[C@@H]2C[C@@H]1C[C@H]1NCCc2cc(OC)c(OC)cc21` was 3.76 µM (active). Take `CCOc1ccc2ccccc2c1C(=O)N[C@@H]1C(=O)N2[C@@H]1SC(C)(C)[C@@H]2C(=O)O`: the Potency result was “inactive”. `O=c1cc(CO)occ1O`: the Potency result was “inactive”.

Turning to `CN1CCCCC1CCN1c2ccccc2Sc2ccc(S(C)=O)cc21` (stereo not given), the Potency result was “inactive”.

As to `COc1ccccc1O`, the Potency entry was “inactive”. In the case of `Nc1ccc(S(=O)(=O)Nc2nccs2)cc1`, the Potency entry is “inactive”.

Consider `CC1=C(C/C=C(\C)CCC[C@H](C)CCC[C@H](C)CCCC(C)C)C(=O)c2ccccc2C1=O`, for which the Potency result was “inactive”. Take `O=C(CCCN1CCN(c2ccccn2)CC1)c1ccc(F)cc1`: the Potency entry is “inactive”. Take `CCN(CC)CCNC(=O)c1cc(Cl)c(N)cc1OC`: the Potency result was “inactive”. Same read-out and setting: next, `CCC(=O)Nc1ccc(O)cc1`: “inactive”; `O=C(O)[C@H](O)c1ccccc1`: “inactive”. On to `NC(N)=NCCC[C@H](N)C(=O)O`, for which the activity change, negative = cytotoxic was 10.4% [at 4.84 µM].

Turning to `Cc1ncc(COP(=O)(O)O)c(C=O)c1O`, the Potency entry was “inactive”. As for `C=CCn1c(=O)n([C@@H]2O[C@H](CO)[C@@H](O)[C@H]2O)c2nc(N)[nH]c(=O)c21`, the Potency result was “inactive”. `C[C@H](NC(CCc1ccccc1)C(=O)O)C(=O)N1CCC[C@H]1C(=O)O` (stereo not given in full): the Potency entry is “inactive”.

Turning to `CCN(CC)C(=O)Nc1ccc(OCC(O)CNC(C)(C)C)c(C(C)=O)c1` (stereo not given), the Potency result is “inactive”. For `C=Cc1c(C)c2cc3[nH]c(cc4nc(cc5nc(cc1[nH]2)C(C)=C5CCC(=O)O)C(CCC(=O)O)=C4C)c(C)c3C=C`, the Potency entry is “inactive”. For `CNCC(O)c1ccc(O)c(O)c1` (stereo not given), the Potency result is “inactive”.

With `COc1cc(C)c(Cc2cnc(N)nc2N)cc1OC`, the Potency entry was “inactive”.

`CCCCC/C(C=O)=C\c1ccccc1`: the Potency entry is “inactive”. Consider `CC(=O)c1ccc2c(c1)N(CCCN(C)C)c1ccccc1S2`, for which the Potency result was “inactive”. Take `CCOc1nc2cccc(C(=O)O)c2n1Cc1ccc(-c2ccccc2-c2nn[nH]n2)cc1`: the Potency entry was “inactive”.

In the case of `CCCOC(=O)c1ccccc1`, the Potency result is “inactive”. For the compound `O=C1NS(=O)(=O)c2ccccc21`, the Potency entry is “inactive”.

Regarding `CCCCN1CCCC[C@H]1C(=O)Nc1c(C)cccc1C`, the Potency entry was “inactive”. On the same count and under the same terms, next, `c1ccc2c(CC3=NCCN3)cccc2c1`: “inactive”; `CC(=O)Oc1c(C)c(C)c2c(c1C)CC[C@@](C)(CCC[C@H](C)CCC[C@H](C)CCCC(C)C)O2`: “inactive”. With `O=C1NC(=O)[C@@]2(CCOc3ccc(F)cc32)N1`, the Potency entry was “inactive”.

These data come from PubChem BioAssay (NCATS).
